# Measurements reported in PubChem BioAssay.
# Experiment: probe aShh binding to arrayed compounds – biochemical, biotinylated probe, 635/667 nm fluorescence, primary screen (AID 1114);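 also: probe is biotin-labelled aShh protein from a stem cell growth factor screen; measures binding of labelled protein to compounds printed on the slide; score merges feature fluorescence at 667 nm with signal-to-noise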
# Details: small-molecule microarray, higher = more signal
row,SMILES,composite z-score
1,O=C1C2C=CC(C(O)Cc3ccccc3)N(Nc3ccc([N+](=O)[O-])cc3)C2C(=O)N1c1ccccc1 (stereo unspecified),0.203
2,CC(C)C[C@@H]1NC(=O)[C@H](CC(C)C)NC(=O)[C@@]23C(=O)N[C@@H](Cc4ccccc4)C2[C@H](C)[C@@]2(C)O[C@H]2C3/C=C/CC/C=C/CNC1=O (stereo partly specified),-0.221
3,COC(=O)[C@@]1(Cc2ccccc2CN=[N+]=[N-])N=C(c2ccc(OCCCO)cc2)O[C@H]1c1ccccc1N=[N+]=[N-],-0.203
4,CCOC(=O)C[C@H]1[C@H](OC(=O)Cc2ccc3c(c2)OCO3)[C@@H](NC(=O)c2ccc3ccccc3c2)c2cc(OCCCO)ccc2N1C(=O)Cc1ccc(OC)cc1,-0.367
5,C[N+](C)(C)CCCCNC(=O)[C@H]1C[C@H]2C(=O)NCC(=O)N2[C@H]1c1cccc(OCCO)c1,0.147
6,C=C(/C(=C/C[C@@H](OC(=O)c1ccncc1)c1ccc(CO)o1)c1cnc2ccccc2c1)C(C)C,-0.0626
7,CCCNC(=O)[C@@]1(Sc2ccc(C)cc2)CC(=O)N(Cc2ccccc2Cl)[C@@H]1c1ccc(CO)cc1,0.0407
8,COC(=O)Cn1c(C(=O)N2CCCC2)cc2c1C[C@H]1CN(C(=O)c3ccccc3)[C@@](Cc3ccccc3)(C(=O)OC)[C@@H]21,0.0639
9,NC(=O)NCC#Cc1ccc2c(c1)[C@]1(C(=O)N2)[C@H](C(=O)N2CCCCCCC2)[C@H]2C(=O)O[C@H](c3ccccc3)[C@H](c3ccccc3)N2[C@@H]1c1ccccc1OCCO,2.38
10,Cc1ccc(S[C@]2(C(=O)NCCCN(C)C)CC(=O)N(C3CCCCC3)[C@@H]2c2ccc(CO)cc2I)cc1,0.173
11,CCN1C(C)=C(C(=O)OC)[C@@H](c2ccccc2)N2C(=O)[C@@]3(C(=O)OC)O[C@@]12[C@@H]1C(=O)N(C)C(=O)[C@@H]13,-0.283
12,CO[C@H]1COC(=O)[C@H](C)NC(=O)CC=C[C@@H](C)[C@H](NS(=O)(=O)c2ccc(C)cc2)COC(=O)CC=C[C@@H]1C,-0.0709
13,Cc1ccc(S(=O)(=O)N[C@H]2COC(=O)CC=C[C@H](C)COC(=O)N[C@@H](C)C(=O)CC=C[C@@H]2C)cc1,-0.0243
14,CN1C2C=C(c3ccc(CO)cc3)C(C3C(=O)N(C(N)=O)C(=O)C32)C1c1cccs1 (stereo unspecified),-0.0769
15,CCCC=C(CCC)[C@@H](NS(=O)(=O)c1ccc(C(F)(F)F)cc1)c1ccc(-c2ccccc2)cc1,0.217
16,CO[C@H]1COC(=O)[C@@H](C)NC(=O)CC=C[C@@H](C)[C@H](OC)COC(=O)CC=C[C@@H]1C,-0.153
17,C=CCC(OC(C)=O)[C@@H]1[C@@H](N(Cc2cc3ccccc3o2)C(=O)Cc2ccc(F)cc2)c2cc(OCCCO)ccc2N1C(=O)c1ccc(-c2ccccc2)cc1 (stereo partly specified),0.0141
18,Cc1ccc(N2C(=O)c3ccccc3[C@@H](C(=O)NCc3ccccc3)[C@@H]2c2ccc(CO)cc2)nc1,0.901

row,SMILES,composite z-score
1,CCCC[C@@H]1C[C@H]1[C@@H](NC(=O)c1ccccc1)c1ccccc1C(F)(F)F,0.204
2,CN1C(=O)C2C=CC(C(O)c3ccc(N(C)C)cc3)N(Nc3ccc([N+](=O)[O-])cc3[N+](=O)[O-])C2C1=O (stereo unspecified),0.446
3,O=C1C2C=CC(C(O)C#Cc3ccccc3)N(Nc3ccccc3)C2C(=O)N1c1ccccc1 (stereo unspecified),-0.16
4,Cc1ccc(S[C@]2(C(=O)NCCN3CCOCC3)CC(=O)N(C3Cc4ccccc4C3)[C@@H]2c2ccc(CO)cc2I)cc1,-0.0553
5,O=C1O[C@@H](c2ccccc2)[C@@H](c2ccccc2)N2[C@@H](c3ccc(O)cc3)[C@]3(C(=O)Nc4ccccc43)[C@@H](C(=O)N3CCN(c4ncccn4)CC3)[C@H]12,0.182
6,C=CC[C@]1(C(=O)NCC(O)CO)N=C(c2ccc(OCCCO)cc2)O[C@H]1c1ccccc1 (stereo partly specified),0.108
7,CC[C@@H]1C=C(C(=O)O)[C@H](c2ccccc2)N1S(=O)(=O)c1ccc([N+](=O)[O-])cc1,-0.138
8,CN1CCC(CCCO)=CC1C1CC1 (stereo unspecified),-0.138
9,C=CC[C@]1(C(=O)N2CCCCC2)N=C(c2ccc(OCCCO)cc2)O[C@H]1c1ccccc1N=[N+]=[N-],0.195
10,COc1cccc([C@@H]2[C@@H](C)CC[C@H]3C(=O)N4[C@H](c5cccc(OC)c5)[C@@H](C)CC[C@H]4C(=O)N23)c1,-0.2
11,COCCOC(=O)N1C(=O)[C@@]2(c3cc(C#CC4=CCCCC4)ccc31)[C@H](c1ccc(O)cc1)N1[C@H](c3ccccc3)[C@H](c3ccccc3)OC(=O)[C@H]1[C@@H]2C(=O)N1CCCCCCC1,0.332
12,C=CCC(OC(C)=O)[C@@H]1[C@@H](N(Cc2cccc3ccccc23)C(=O)c2ccc(C)cc2)c2cc(OCCCO)ccc2N1C(=O)c1ccc(-c2ccccc2)cc1 (stereo partly specified),-0.273
13,C=CCN1C(=O)[C@]2(O[C@H](CCn3cc(CCO)nn3)[C@@H]([Si](C)(C)c3ccc(OC)cc3)[C@@H]2C)c2cc(NC(=O)c3ccc(OC)cc3)ccc21,0.166
14,CC(=O)NCCCC[C@@H]1NC(=O)[C@@H]2C[C@H](C(=O)NCCCCCCN(C)C)[C@H](c3ccc(O)cc3)N2C1=O,0.0712
15,CO[C@@H]1COC(=O)[C@H](COCc2ccccc2)NC(=O)CC=C[C@@H](C)[C@H](OC)COC(=O)[C@H](COCc2ccccc2)NC(=O)CC=C[C@H]1C,-0.0626
16,COCCOC(=O)N1C(=O)[C@@]2(c3ccccc31)[C@H](C(=O)N1CCc3cc(OC)c(OC)cc3C1)[C@H]1C(=O)O[C@H](c3ccccc3)[C@H](c3ccccc3)N1[C@@H]2c1ccccc1OCCO,0.319
17,C=C(CCCC)/C(=C/C[C@@H](OC(=O)c1ccncc1)c1cccc(OCCO)c1)c1cc(C(=O)OC)ccc1OC,-0.138
18,C#CCCCON=C1C[C@@H](O)[C@@H](O)[C@@H]2[C@@H]3C(=O)N(Cc4ccc5c(c4)OCO5)C(=O)[C@@H]3CC[C@@H]12,0.147
